Values joined by “and” are separate entries in the source; they are usually repeats but may differ in a detail not shown here. Identical values can stand only once. Records with an inconclusive call do not appear. Values without a mark were called inactive. Active and inactive are the calls of the source. Unless noted, the call rests on the fitted dose curve.
On the % scale 0 is the no-effect control and ±100 the full control effect.

Chain of Thyrotropin receptor (Homo sapiens) (P16473 whole entry, looked up): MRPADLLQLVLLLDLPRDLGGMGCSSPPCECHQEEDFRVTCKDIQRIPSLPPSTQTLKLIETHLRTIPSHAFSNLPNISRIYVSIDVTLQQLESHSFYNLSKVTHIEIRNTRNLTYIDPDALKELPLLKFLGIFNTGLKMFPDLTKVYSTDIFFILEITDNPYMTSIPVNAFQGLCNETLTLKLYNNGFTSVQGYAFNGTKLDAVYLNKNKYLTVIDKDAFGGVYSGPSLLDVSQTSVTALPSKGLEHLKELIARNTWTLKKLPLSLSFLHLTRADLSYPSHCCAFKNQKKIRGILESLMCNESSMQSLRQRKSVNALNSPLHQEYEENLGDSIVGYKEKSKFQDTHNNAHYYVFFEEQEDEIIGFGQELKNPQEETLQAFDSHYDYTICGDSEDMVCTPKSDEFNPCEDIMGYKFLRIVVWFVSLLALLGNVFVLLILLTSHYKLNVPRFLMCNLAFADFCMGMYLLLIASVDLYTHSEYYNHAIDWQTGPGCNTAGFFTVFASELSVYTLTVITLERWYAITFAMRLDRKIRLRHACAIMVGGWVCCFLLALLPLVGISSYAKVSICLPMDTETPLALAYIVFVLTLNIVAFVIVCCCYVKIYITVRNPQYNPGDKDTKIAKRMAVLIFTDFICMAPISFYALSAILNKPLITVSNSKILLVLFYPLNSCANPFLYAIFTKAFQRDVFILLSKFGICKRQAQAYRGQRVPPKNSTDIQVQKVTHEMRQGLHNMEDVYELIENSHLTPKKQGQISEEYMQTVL

The target of one test is Nuclear receptor subfamily 1 group I member 3 (Homo sapiens) (UniProt Q14994). Briefly: qHTS assay to identify small molecule agonists of the constitutive androstane receptor (CAR) signaling pathway (AID 1224839; active means well fitted activation curve with a large enough effect in the repeat runs;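 further: HepG2 cells stably carrying human CAR and a CYP2B6 luciferase reporter; nearly all actives have a fitted effect of over 15% in size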). Conditions: HepG2 hCAR CYP2B6-luciferase, agonist mode, 24 h; series mostly up to 92.4 µM; activation: at the top concentration. A digest of the protocol: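 Luminescence read-out (ONE-Glo, 30 min, room temperature) from double-stable HepG2-CYP2B6-hCAR cells exposed 24 h to 15-point compound series in presence of 0.75 uM PK11195 final.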
Chain of Nuclear receptor subfamily 1 group I member 3 (Homo sapiens) (Q14994 whole entry, looked up): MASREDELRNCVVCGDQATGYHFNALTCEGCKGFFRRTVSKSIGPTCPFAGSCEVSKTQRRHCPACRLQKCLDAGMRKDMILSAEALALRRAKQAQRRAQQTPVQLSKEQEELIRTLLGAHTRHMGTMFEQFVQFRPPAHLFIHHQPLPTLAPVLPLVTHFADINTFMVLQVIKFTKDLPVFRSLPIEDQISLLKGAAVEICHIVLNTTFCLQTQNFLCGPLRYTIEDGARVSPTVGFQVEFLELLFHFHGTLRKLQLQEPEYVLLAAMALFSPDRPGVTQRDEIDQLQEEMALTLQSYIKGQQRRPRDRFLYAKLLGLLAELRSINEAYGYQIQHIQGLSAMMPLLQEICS
For orientation: In qHTS, concentration-response curves come from the screen itself.
With `OCCCS`, the “activation” value was 4.6%.

`CCc1ccc(C)nc1`: the “activation” value is -0.661%.

Take `CCC1(c2cnc[nH]2)Cc2ccccc2C1`: the “activation” value is 3.32% [at 42.5 µM].

On to `O=S(O)O`, for which the activation was -1.32% [at 19 µM].

On to `CCCC(C)CCC(C)=O` (centres undefined), for which the “activation” value is 1.94%.

Consider `CC(=O)Oc1ccc(C2(c3ccc(OC(C)=O)cc3)Oc3ccccc3NC2=O)cc1`, for which the “activation” value is -10.2% [at 42.5 µM].

In the case of `SCCCCCCCCS`, the “activation” value is -0.972%.

Test system in another test: not listed separately
Briefly: qHTS assay to identify small molecule antagonists of the estrogen related receptor signaling pathway with the pleiotropic PPARgamma coactivator (PGC) from Tox21 10K library - cell viability counter screen (AID 1224840; active means well fitted cell-killing curve with a large enough effect in the repeat runs, not every such curve was filed as active; further: nearly all actives have a fitted effect of over 40% in size; further: potency means the concentration at half of the fitted maximal effect). The settings on record: PGC/ERR reporter cells viability, CellTiter-Fluor, 17.5 h; series mostly up to 92.4 µM; viability change, negative = cytotoxic: at the top concentration. The essentials: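 PGC/ERR cells (2,000/well) plated 6 h, then compound-treated for 17.5 h at 37 C. Viability measured by CellTiter-Fluor fluorescence after 30 min at 37 C, multiplexed with the pathway assay.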
For `C/C=C/CO`, the “viability change, negative = cytotoxic” value was -1.72%.

With `NC(=O)C(=O)N/N=C/c1ccc([N+](=O)[O-])o1`, the “viability change, negative = cytotoxic” value is 0.986% [at 42.5 µM].

With `COc1ccc(C#N)cc1`, the “viability change, negative = cytotoxic” value was 11.8%.

With `C=CC(C)C#N` (centres undefined), the “viability change, negative = cytotoxic” value was 0.139%.

With `CN(C)CCN1CCOCC1`, the “viability change, negative = cytotoxic” value was -8.25%.

`O=C1OC(=O)c2ccc3c4c(ccc1c24)C(=O)OC3=O`: the “viability change, negative = cytotoxic” value is -4.07%.

`O=C1OC(=O)c2cccc3cccc1c23`: the “viability change, negative = cytotoxic” value is -16.9%.

Take `CCCCCCS`: the “viability change, negative = cytotoxic” value is -0.62%.

For `CC(C)(C)C1=CC(=O)C=C(C(C)(C)C)C1=O`, the “viability change, negative = cytotoxic” value is 3.3%.

Turning to `c1ccc2c(c1)CCC2`, the “viability change, negative = cytotoxic” value is 5.02%.

For the compound `CCN=C1C=CC(=C(c2ccc(N(CC)CC)cc2)c2ccc(N(CC)CC)cc2)c2ccccc21`, the Potency is 9.63 µM (active).

With `CC(=O)c1ccccc1N`, the “viability change, negative = cytotoxic” value was 8.48%.

For `N#CSCSc1nc2ccccc2s1`, the Potency was 61.1 µM (active).

As for `Nc1ncnc2c1ncn2[C@@H]1O[C@H](COP(=O)(O)O)[C@@H](O)[C@H]1O`, the “viability change, negative = cytotoxic” value is 6.84% [at 42.5 µM].

As to `CC1CNCC(C)O1` (centres undefined), the “viability change, negative = cytotoxic” value is -0.0318%.

Take `C[Si](C)O[Si](C)C`: the “viability change, negative = cytotoxic” value is 2.9%.

Regarding `ClC/C=C\CCl`, the “viability change, negative = cytotoxic” value is 1.51%.

For `CCCCCCCCCCCCOC(=O)c1cc(O)c(O)c(O)c1`, the Potency is 30.5 µM (active) and 6.11 µM (active).

`CC(C)=C1CC[C@@H](C)CC1=O`: the “viability change, negative = cytotoxic” value was 2.39%.

Consider `CCCCN(C)C`, for which the “viability change, negative = cytotoxic” value was 7.32%.

For `CCc1cccc(C)c1`, the “viability change, negative = cytotoxic” value is 2.25%.

As to `CCO[Si](CCCSSSSCCC[Si](OCC)(OCC)OCC)(OCC)OCC`, the “viability change, negative = cytotoxic” value was -2.08%.

As for `CCN(CC)CCSC(=O)C(c1ccccc1)c1ccccc1`, the “viability change, negative = cytotoxic” value is -13.5% [at 42.5 µM].

`OCCCS`: the “viability change, negative = cytotoxic” value is 7.87%.

On to `CCN(CC)CCOC(=O)C1(C2CCCCC2)CCCCC1`, for which the “viability change, negative = cytotoxic” value was -21.7% [at 42.5 µM].

As to `CCc1ccc(C)nc1`, the “viability change, negative = cytotoxic” value was 13.5%.

As to `CCC1(c2cnc[nH]2)Cc2ccccc2C1`, the “viability change, negative = cytotoxic” value is 0.404% [at 42.5 µM].

Turning to `O=S(O)O`, the viability change, negative = cytotoxic was -6.77% [at 19 µM].

For the compound `CCCC(C)CCC(C)=O` (centres undefined), the “viability change, negative = cytotoxic” value was -1.17%.

`CC(=O)Oc1ccc(C2(c3ccc(OC(C)=O)cc3)Oc3ccccc3NC2=O)cc1`: the “viability change, negative = cytotoxic” value was -17.8% [at 42.5 µM].

On to `SCCCCCCCCS`, for which the “viability change, negative = cytotoxic” value is 0.623%.

On to `CSc1c(Cl)c(Cl)c(Cl)c(Cl)c1Cl`, for which the “viability change, negative = cytotoxic” value is -0.153%.

As for `CCCCCCCCCCCC(=O)N(CC)CC`, the “viability change, negative = cytotoxic” value was 8.46%.

The next test addresses Thyrotropin receptor (Homo sapiens) (UniProt P16473). Briefly: qHTS assay to identify small molecule agonists of the thyroid stimulating hormone receptor (TSHR) signaling pathway (AID 1224843). Further: nearly all actives have a fitted effect of over 45% in size. Further: potency means the concentration at half of the fitted maximal effect. The settings on record: TSHR-HEK293 cells, cAMP HTRF, agonist mode, 30 min; series mostly up to 92.4 µM; activation: at the top concentration. A digest of the protocol: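 Screening of the Tox21 10K collection used HEK293 cells engineered with TSHR at 800 cells per well. After a 30-min room-temperature compound exposure, HTRF cAMP reagents were added and fluorescence recorded 1 h later.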
Consider `CN(C)CCN1CCOCC1`, for which the “activation” value is 6.91%.

On to `Cc1ccc(-n2[nH]c(C)c(N=Nc3cccc(-c4cccc(C(=O)O)c4)c3O)c2=O)cc1C`, for which the “activation” value was -3.29% [at 42.5 µM].

Take `CCCCCCS`: the “activation” value was -24.9%.

On to `CC(C)(C)C1=CC(=O)C=C(C(C)(C)C)C1=O`, for which the “activation” value is 3.98%.

With `CC(=O)c1ccccc1N`, the “activation” value was -10.7%.

For the compound `CC1CNCC(C)O1` (centres undefined), the “activation” value is -5.38%.

Take `ClC/C=C\CCl`: the “activation” value is -3%.

In the case of `CCCCCCCCCCCCOC(=O)c1cc(O)c(O)c(O)c1`, the Potency result is “inactive”.

Take `CC(C)=C1CC[C@@H](C)CC1=O`: the “activation” value was -0.931%.

As for `C=C1C(C)(C)[C@@]2(Cl)C(Cl)[C@]1(Cl)C(Cl)(Cl)C2(Cl)Cl` (some centres undefined), the Potency was 13.4 µM (active).

Regarding `CCCCN(C)C`, the “activation” value is -5.97%.

In the case of `CCc1cccc(C)c1`, the “activation” value is 4.89%.

`CCN(CC)CCSC(=O)C(c1ccccc1)c1ccccc1`: the “activation” value was 18% [at 42.5 µM].

Take `OCCCS`: the “activation” value was -2.66%.

As to `CCc1ccc(C)nc1`, the “activation” value was -16.5%.

Take `CCCC(C)CCC(C)=O` (centres undefined): the “activation” value is -20.9%.

With `CC(=O)Oc1ccc(C2(c3ccc(OC(C)=O)cc3)Oc3ccccc3NC2=O)cc1`, the “activation” value is -2.05% [at 42.5 µM].

Test system in a further test: not listed separately
Briefly: qHTS assay to identify small molecule agonists of the hypoxia (HIF-1) signaling pathway - cell viability counter screen (AID 1224844). Further: nearly all actives have a fitted effect of over 50% in size. Further: potency means the concentration at half of the fitted maximal effect. Conditions: HRE-bla ME-180 viability, CellTiter-Glo luminescence, 17 h; series mostly up to 76.8 µM; activity change, negative = cytotoxicity: at the top concentration. A digest of the protocol: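 HRE-bla ME-180 cells, 2,000/well in 0.5% dialyzed FBS medium, treated 17 h at 37C with compounds. Viability read in the same wells as the bla reporter, by CellTiter-Glo luminescence after 30 min at room temperature.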
With `C/C=C/CO`, the “activity change, negative = cytotoxicity” value is 1.96%.

For the compound `NC(=O)C(=O)N/N=C/c1ccc([N+](=O)[O-])o1`, the “activity change, negative = cytotoxicity” value was -24.2% [at 35.3 µM].

For the compound `COc1ccc(C#N)cc1`, the “activity change, negative = cytotoxicity” value was 4.37%.

For the compound `C=CC(C)C#N` (centres undefined), the “activity change, negative = cytotoxicity” value was 4.49%.

On to `CN(C)CCN1CCOCC1`, for which the “activity change, negative = cytotoxicity” value was 2.11%.

Take `O=C1OC(=O)c2ccc3c4c(ccc1c24)C(=O)OC3=O`: the “activity change, negative = cytotoxicity” value is 0.933%.

Take `O=C1OC(=O)c2cccc3cccc1c23`: the “activity change, negative = cytotoxicity” value is 0.184%.

In the case of `Cc1ccc(-n2[nH]c(C)c(N=Nc3cccc(-c4cccc(C(=O)O)c4)c3O)c2=O)cc1C`, the Potency was 6.74 µM (active).

As to `CCCCCCS`, the “activity change, negative = cytotoxicity” value is 0.715%.

Turning to `CC(C)(C)C1=CC(=O)C=C(C(C)(C)C)C1=O`, the “activity change, negative = cytotoxicity” value was 9.34%.

Turning to `c1ccc2c(c1)CCC2`, the “activity change, negative = cytotoxicity” value was 4%.

Turning to `CCN=C1C=CC(=C(c2ccc(N(CC)CC)cc2)c2ccc(N(CC)CC)cc2)c2ccccc21`, the Potency is 21.7 µM (active).

Regarding `CC(=O)c1ccccc1N`, the “activity change, negative = cytotoxicity” value was 10.6%.

On to `N#CSCSc1nc2ccccc2s1`, for which the Potency was 6.92 µM (active).

Turning to `Nc1ncnc2c1ncn2[C@@H]1O[C@H](COP(=O)(O)O)[C@@H](O)[C@H]1O`, the “activity change, negative = cytotoxicity” value was 8.24% [at 35.3 µM].

As to `CC1CNCC(C)O1` (centres undefined), the “activity change, negative = cytotoxicity” value is -3.29%.

For the compound `C[Si](C)O[Si](C)C`, the “activity change, negative = cytotoxicity” value was 1.17%.

On to `CCCCCCCCCCCCOC(=O)c1cc(O)c(O)c(O)c1`, for which the Potency was 48.8 µM (active) and 54.9 µM (active).

`CC(C)=C1CC[C@@H](C)CC1=O`: the “activity change, negative = cytotoxicity” value was 0.25%.

`C=C1C(C)(C)[C@@]2(Cl)C(Cl)[C@]1(Cl)C(Cl)(Cl)C2(Cl)Cl` (some centres undefined): the Potency was 48.1 µM (active).

Turning to `CCCCN(C)C`, the “activity change, negative = cytotoxicity” value was 0.861%.

`CCc1cccc(C)c1`: the “activity change, negative = cytotoxicity” value is -22.3%.

As for `CCO[Si](CCCSSSSCCC[Si](OCC)(OCC)OCC)(OCC)OCC`, the Potency is 19.5 µM (active).

For the compound `CCN(CC)CCSC(=O)C(c1ccccc1)c1ccccc1`, the “activity change, negative = cytotoxicity” value was 11.6% [at 35.3 µM].

On to `C[C@]12CC[C@H]3C(=CCc4cc(O)ccc43)[C@@H]1CCC2=O`, for which the Potency was 38.9 µM (active).

On to `OCCCS`, for which the “activity change, negative = cytotoxicity” value was 0.509%.

Regarding `CCc1ccc(C)nc1`, the “activity change, negative = cytotoxicity” value is 0.147%.

Turning to `CCC1(c2cnc[nH]2)Cc2ccccc2C1`, the “activity change, negative = cytotoxicity” value was -5.05% [at 35.3 µM].

On to `O=S(O)O`, for which the activity change, negative = cytotoxicity was 0.552% [at 15.8 µM].

With `CCCC(C)CCC(C)=O` (centres undefined), the “activity change, negative = cytotoxicity” value was 1.06%.

Take `CC(=O)Oc1ccc(C2(c3ccc(OC(C)=O)cc3)Oc3ccccc3NC2=O)cc1`: the “activity change, negative = cytotoxicity” value was 15.6% [at 35.3 µM].

With `SCCCCCCCCS`, the “activity change, negative = cytotoxicity” value is -9.99%.
